Data published in PubChem BioAssay (Tox21).
Results filed as inconclusive are left out. Unmarked numbers belong to inactive results. Activity calls are given as the source filed them. Calls come from the whole dose curve; as a rule, active = well fitted inhibition curve with a large enough effect in the repeat runs; inconclusive = weak or mixed curves; inactive = no such curve, though single readings can be large or run the other way.

Target: Cytochrome P450 2C9 (Homo sapiens) (UniProt P11712)
Assay: Cytochrome P450 Family 2 Subfamily C Member 9 (CYP2C9) small molecule antagonists: luciferase reporter qHTS assay (AID 1671198); note: nearly all actives have a fitted effect of over 50% in size
Conditions: P450-Glo CYP2C9 enzyme assay, luciferin luminescence; series mostly up to 115 µM; activity change, negative = inhibition: at the top concentration
From the text: U.S. Tox21 Program National Center for Advancing Translational Sciences [NCATS] U.S. Environmental Protection Agency [EPA] National Institutes of Environmental Health Sciences [NIEHS] National Toxicology Program [NTP] U.S. Food and Drug Administration [FDA] Tox21 Assay Overview: Cytochrome P450 (CYP) enzymes are membrane-bound hemeproteins that play a key role in metabolism of drugs and xenobiotics. Evaluation of the effect of chemicals on CYP isozymes is useful to minimize the adverse drug reactions and toxicities in drug development process. Tox21 chemicals were tested for their effect on CYP enzyme activities by using P450-Glo (TM) screening systems (Promega Corporation, Madison, WI). These systems provide a luminescent method containing proluciferin substrates and are converted to luciferin products by CYP isozymes. The luciferin products formed are detected with a luciferin detection reagent, and the amount of light produced is proportional to CYP activity. P450-Glo (TM) CYP2C9 screening system (Catalog. No. V9790) was used to detect the compounds that interfere in CYP2C9 activity.
Tox21 Assay Protocol Summary: Two ul of enzyme-substrate mix was dispensed into medium binding white/solid 1536-well plates (Greiner Bio-One North America Inc., Monroe, NC) using a BioRaptr Flying Reagent Dispenser (FRD, Beckman Coulter, Brea, CA). […] The assay plates were incubated at room temperature for 10 min. Then 2 ul of NADPH regeneration solution was added to each well of the assay plates using an FRD and incubated at 37C for 1 h. The reaction was stopped by adding 4 ul of detection reagent using an FRD and after 20 min incubation at room temperature the luminescence signal was measured using a ViewLux plate reader (Perkin Elmer, Shelton, CT). Data were expressed as relative luminescence units.
% is set by controls: 0 for no effect and ±100 for the full control effect; potency is the fitted concentration of half-maximal effect.

Sequence of Cytochrome P450 2C9 (Homo sapiens) (P11712 whole entry, looked up): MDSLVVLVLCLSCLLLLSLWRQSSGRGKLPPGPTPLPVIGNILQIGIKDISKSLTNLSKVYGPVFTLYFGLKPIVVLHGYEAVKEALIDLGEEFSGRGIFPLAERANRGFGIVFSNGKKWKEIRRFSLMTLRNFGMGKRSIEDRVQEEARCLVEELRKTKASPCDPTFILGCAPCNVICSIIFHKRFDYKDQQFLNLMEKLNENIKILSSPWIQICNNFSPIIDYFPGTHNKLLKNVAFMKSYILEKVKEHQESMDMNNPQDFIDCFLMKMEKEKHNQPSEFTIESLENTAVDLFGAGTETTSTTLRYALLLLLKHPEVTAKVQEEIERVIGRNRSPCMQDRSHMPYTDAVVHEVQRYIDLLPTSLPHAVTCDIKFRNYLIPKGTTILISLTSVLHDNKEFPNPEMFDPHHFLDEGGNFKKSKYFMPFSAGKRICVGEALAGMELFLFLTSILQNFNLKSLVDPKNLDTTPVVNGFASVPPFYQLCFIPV

Structure (SMILES) | activity change, negative = inhibition | Potency
CC[C@@H](CO)NCCN[C@@H](CC)CO | 11.2% [at 53 µM] | –
COC1CCC=CO1 (stereo not given) | 3.16% | –
O[C@@H](CNC[C@H](O)[C@H]1CCc2cc(F)ccc2O1)[C@@H]1CCc2cc(F)ccc2O1 | -12.2% [at 53 µM] | –
C/C(C=O)=C\c1ccccc1 | 6.11% | –
C=CC(=O)NC(C)C | 2.82% | –
O=C(O)CCCc1c[nH]c2ccccc12 | 0.842% | –
COc1ccc(C)cc1 | -7.2% | –
C1CCCCC1 | -1.62% | –
COC(C)(C)OC | -0.0848% | –
CCC(C)(C)C(=O)O | 6.62% | –
CN1CCCN(C(c2ccccc2)c2ccc(Cl)cc2)CC1 (stereo not given) | -0.736% [at 53 µM] | –
CCN(CC)CCNC(=O)c1cc(Cl)c(N)cc1OC | -16.8% [at 53 µM] | –
CC(C)COC(=O)COc1cc(Cl)c(Cl)cc1Cl | – | 35.5 µM (active)
CCCCCCCC(=O)OCCCCCC | -5.56% | –
C=Cc1ccc(OC(C)=O)cc1 | -20.5% | –
CCOC(=O)c1c(N)sc2c1CCN(Cc1ccccc1)C2 | – | 3.47 µM (active)
CNc1c2c(nn1C)CCCC2 | 12.8% [at 53 µM] | –
CCCC(=O)OC(=O)CCC | -0.544% | –
CCC1CCC(CCC(=O)O)C1 (stereo not given) | – | 36.4 µM (active)
CCSC(=O)N(CC)CC | -9.45% | –

Structure (SMILES) | activity change, negative = inhibition | Potency
Cc1ccc(Nc2c(F)cccc2Cl)c(CC(=O)O)c1 | – | 17.4 µM (active)
CCN(Cc1cccc(S(=O)(=O)O)c1)c1ccc(C(=C2C=CC(=[N+](CC)Cc3cccc(S(=O)(=O)O)c3)C=C2)c2ccc(O)cc2S(=O)(=O)[O-])cc1 | – | 6.83 µM (active)
O=C(O)CCC(=O)OC[C@@H](NC(=O)C(Cl)Cl)[C@H](O)c1ccc([N+](=O)[O-])cc1 | -18.5% [at 53 µM] | –
CCN(CC)C(=O)/C(C#N)=C/c1cc(O)c(O)c([N+](=O)[O-])c1 | – | 0.195 µM (active)
CCCCCCCC/C=C/C(=O)O | -32.3% [at 53 µM] | –
CCOC(=O)Oc1ccc(CCNC(=O)[C@H](CCSC)NC(C)=O)cc1OC(=O)OCC | – | 17.4 µM (active)
O=C1OC(=O)c2c(Br)c(Br)c(Br)c(Br)c21 | 5.29% | –
CC(C)C1CCC(C(=O)N[C@H](Cc2ccccc2)C(=O)O)CC1 (stereo not given in full) | – | 11 µM (active)
COc1ccc(-c2cc(C(F)F)nn2-c2ccc(S(N)(=O)=O)cc2)cc1F | – | 8.71 µM (active)
C=CCOC(=O)COCCC(C)C | -14.3% | –
CCN(Cc1cccc(S(=O)(=O)O)c1)c1ccc(C(=C2C=CC(=[N+](CC)Cc3cccc(S(=O)(=O)O)c3)C=C2)c2ccccc2S(=O)(=O)[O-])cc1 | – | 11.3 µM (active)
Cc1cn([C@H]2C[C@H](F)[C@@H](CO)O2)c(=O)[nH]c1=O | 2.36% [at 53 µM] | –
ClC1=C(Cl)C1(Cl)Cl | 0.358% | –
COC(=O)C1=C(C)NC(C)=C(C(=O)OC(C)(C)CN(C)CCC(c2ccccc2)c2ccccc2)C1c1cccc([N+](=O)[O-])c1 (stereo not given) | – | 2.45 µM (active)
CC1CCCC(=O)C1=O (stereo not given) | 0.217% | –
Cc1cccc2sc(N)nc12 | -19.2% | –
O=C(CCS)OCC(COC(=O)CCS)(COC(=O)CCS)COC(=O)CCS | – | 15.9 µM (active)
CC(C)c1ccc(C(=O)N=C(N)N)cc1S(C)(=O)=O | -19.6% [at 53 µM] | –
CC(=O)c1ccc[nH]1 | -17.2% | –
CCCCCCCCCCCC(=O)OCC(O)CO (stereo not given) | – | 39.9 µM (active)
